Screens: PubChem, National Center for Advancing Translational Sciences (NCATS)
TDP1 inh – qHTS Assay for Inhibitors of Tyrosyl-DNA Phosphodiesterase (TDP1); Potency, µM (doses to about 130 µM), usual class: inhibitors; 0.28% of 350,000 active; recombinant TDP1, AlphaScreen DNA substrate cleavage; AID 485290, 2010; Tyrosyl-DNA phosphodiesterase 1 (Homo sapiens), Q9NUW8; also: nearly all actives have a fitted effect of over 40% in size
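Enzyme-compound mixtures sat 15 min at room temperature, followed by a 5 min reaction with 15 nM final substrate and 10 min with AlphaScreen beads. Recombinant human Tdp1 was used at 1 nM final.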
IL-1B inflam inh – qHTS for Inhibitors of Inflammasome Signaling: IL-1-beta AlphaLISA Primary Screen; THP-1 LPS/ATP IL-1B secretion, AlphaLISA, 16 h; stronger effect = lower value; activity change, % at 57.5 µM; 4.7% of 360,000 active; AID 743279, 2014; in the data active = activity change below about -50%; inconclusive = mostly about -30% to -49%
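Secreted IL-1B measured by AlphaLISA bead assay after 16 h compound exposure of THP-1 cells; compounds (final up to 57.5 uM) added 1 h before LPS (250 ng/mL) and ATP (1.25 mM) stimulation; lower signal means less secretion.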
CtBP-E1A blk – qHTS Assay for Inhibitors of the CtBP/E1A Interaction; CtBP / adenovirus E1A interaction (AlphaScreen); AlphaScreen GST-E1A/His-CtBP binding, 1536-well; stronger effect = lower value; 0.49% of 340,000 active; activity change, % (concentration not given with the values); AID 651724, 2012; in the data active = activity change below about -65%; inconclusive = mostly about -30% to -63%
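In 5 uL wells, 23 nL compound meets equimolar GST-E1A and His-CtBP (5X stock 125 nM each) for 2 h, 37 °C. Beads (5X, 50 ug/mL) then 1 h, 37 °C, dark.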
TDP1 cell CPT – qHTS for Inhibitors of human tyrosyl-DNA phosphodiesterase 1 (TDP1): qHTS in cells in presence of CPT. Potency, µM (titrated, usually from 46.2 µM), most hits filed as inhibitors. chicken DT40 Tdp1-/-;hTDP1 cells + 20 nM CPT, ATP luminescence, 48 h. 12% of 420,000 active; also: nearly all actives have a fitted effect of over 55% in size
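Chicken DT40 Tdp1-/- cells stably complemented with human TDP1 were seeded at 400 cells/well in medium containing 20 nM camptothecin, exposed to pin-transferred compounds, and grown at 37 °C for at least 48 hr. Viability was read as ATP luminescence.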
Six1-Eya2 inh – qHTS Assay for Inhibitors of the Six1/Eya2 Interaction; activity change, % (no concentration beside the values); 0.56% of 360,000 active; AlphaScreen GST-Six1/His-Eya2 binding, biochemical; stronger effect = lower value; Homeobox protein SIX1 (Homo sapiens) + Protein phosphatase EYA2 (Homo sapiens), …; AID 651725, 2012; in the data active = activity change below about -65%; inconclusive = mostly about -30% to -63%
Target sequence (O00167 whole entry, looked up): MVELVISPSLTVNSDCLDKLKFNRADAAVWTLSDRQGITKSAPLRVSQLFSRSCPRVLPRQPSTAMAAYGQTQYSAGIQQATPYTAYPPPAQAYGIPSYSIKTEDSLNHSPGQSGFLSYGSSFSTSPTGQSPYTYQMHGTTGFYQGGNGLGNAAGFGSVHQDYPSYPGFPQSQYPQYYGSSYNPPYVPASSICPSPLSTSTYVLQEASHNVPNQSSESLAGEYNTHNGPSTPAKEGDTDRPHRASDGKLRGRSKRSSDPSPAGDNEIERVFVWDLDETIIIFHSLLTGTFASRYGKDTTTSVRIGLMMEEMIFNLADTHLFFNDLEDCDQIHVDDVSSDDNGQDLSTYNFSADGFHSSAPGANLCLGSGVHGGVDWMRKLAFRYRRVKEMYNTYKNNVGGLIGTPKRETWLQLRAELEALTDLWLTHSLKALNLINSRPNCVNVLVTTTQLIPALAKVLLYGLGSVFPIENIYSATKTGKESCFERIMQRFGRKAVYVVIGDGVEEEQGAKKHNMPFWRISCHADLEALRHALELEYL
Target sequence (Q15475 whole entry, looked up): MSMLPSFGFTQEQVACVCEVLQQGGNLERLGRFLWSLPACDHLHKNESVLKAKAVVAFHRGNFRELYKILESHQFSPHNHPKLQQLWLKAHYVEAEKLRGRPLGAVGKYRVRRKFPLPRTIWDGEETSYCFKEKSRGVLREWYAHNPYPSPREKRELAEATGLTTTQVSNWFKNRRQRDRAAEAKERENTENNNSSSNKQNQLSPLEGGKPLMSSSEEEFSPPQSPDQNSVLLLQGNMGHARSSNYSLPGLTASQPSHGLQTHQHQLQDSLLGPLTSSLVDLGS
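Compounds are tested against tagged Six1 and Eya2 proteins bridged by glutathione donor and nickel acceptor beads; after a one-hour incubation at 37 °C without light, AlphaScreen emission is recorded.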
TDP1 cell noCPT – qHTS for Inhibitors of human tyrosyl-DNA phosphodiesterase 1 (TDP1): qHTS in cells in absence of CPT | DT40 Tdp1-/- hTDP1 cells, no CPT, ATP luminescence, 48 h | Potency, µM (highest dose often 46.2 µM), usual class: inhibitors | 15% of 420,000 active | AID 686978, 2013; also: nearly all actives have a fitted effect of over 55% in size
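Compound effects on proliferation are scored in DT40 Tdp1-/-;hTDP1 cells in the absence of CPT. ATP levels (CellTiter-Glo luminescence) are recorded after a ≥48 hr, 37 °C incubation.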
Hits are given with their value; 0 = inactive; ? = inconclusive; - = no result given; [ ] = another dose, or the depositor's remark. Most compounds without a hit are left out; they make up all but 18% or so of the library. Unless noted, calls follow the shape of the dose curve; as a rule, active = well fitted curve in the direction sought with a large enough effect; inconclusive = small, poorly fitted or top-dose-only effect, or another doubt; inactive = no such curve, though single readings can be large; an effect the other way counts as inactive or inconclusive.

SMILES | TDP1 inh | IL-1B inflam inh | CtBP-E1A blk | TDP1 cell CPT | Six1-Eya2 inh | TDP1 cell noCPT
Cc1ccnc(Nc2nc(-c3sc(C)nc3C)cs2)c1 | - | -100 | 0 | 15µM | 0 | ?
CCN(C(=O)c1cn(CC)c(=O)c2cc(OC)c(OC)cc12)c1ccc(C)c(C)c1 | 0 | - | - | 23.1µM | - | ?
O=C(C1CCN(S(=O)(=O)c2cccc3cccnc23)CC1)N1CCCC1 | 0 | 0 | 0 | 0 | 0 | 0
COc1cccc(-c2nc(NC(C)(C)C)c3ccccc3n2)c1O | 0 | -51 | 0 | ? | 0 | 21µM
Cc1ccc(S(=O)(=O)N2CCOC23CCN(S(=O)(=O)c2c(C)cc(C)cc2C)CC3)cc1 | 0 | 0 | 0 | 18µM | 0 | ?
O=C(Cc1cnn(-c2ccccc2)c1)c1ccc(O)c(O)c1O | 0 | 0 | 0 | 20.6µM | 0 | ?
COc1cccc(C(O)C2OC(=O)c3ccccc32)c1OC (centres undefined) | - | 0 | 0 | 0 | 0 | 9.2µM
O=C(C1CCC(=O)N(C2CC2)C1)N1CCN(c2ccccc2Cl)CC1 (centres undefined) | 0 | 0 | 0 | 0 | 0 | 0
Cn1cc(CNC(=O)c2cc(COc3ccc4c(c3)CCCC4)on2)cn1 | 0 | 0 | 0 | ? | 0 | 15µM
CSc1ccccc1NC(=O)COC(=O)Cc1ccsc1 | 0 | 0 | 0 | 0 | 0 | 0
Cc1ccc(S(=O)(=O)N2CCCC(C(=O)NC3CCCC3)C2)cc1 (centres undefined) | 0 | 0 | 0 | 0 | 0 | 0
CC(C)Cn1c(N)c(C(=O)CSc2ncn[nH]2)c(=O)n(C)c1=O | - | 0 | 0 | 0 | 0 | ?
Cc1cc(=O)oc2cc(OCC(=O)N3c4ccccc4CC3C)ccc12 (centres undefined) | 0 | 0 | 0 | 4.1µM | 0 | 2.3µM
C=CCN(c1ccccc1)S(=O)(=O)c1cccc(C(=O)Nc2nnc(SCC)s2)c1 | 0 | 0 | 0 | ? | 0 | ?
COC(=O)c1ccc(/C=C/c2c(-c3ccc(OC)cc3)oc3ccc(N4CCOCC4)cc23)cc1 | - | 0 | - | ? | 0 | 23µM
Cc1cc(OCc2cc(C(=O)NC(C)c3cnn(C)c3)no2)cc(C)c1Cl (centres undefined) | - | 0 | 0 | 18µM | 0 | 16µM
CC1CN(c2ncnc3c2oc2ccccc23)CC(C)O1 (centres undefined) | 0 | 0 | 0 | ? | 0 | 21µM
CN(c1ccccc1)S(=O)(=O)c1cccc(C(=O)NCC(=O)Nc2ccc(F)c(F)c2F)c1 | 0 | 0 | - | ? | 0 | 16µM
COc1cc(CNCCCN2CCOCC2)ccc1OCC(=O)Nc1cccc(C(F)(F)F)c1 | 0 | ? | 0 | ? | 0 | ?
COC(=O)c1c(NC(=O)CSc2nccn2C)sc(C)c1C | - | 0 | 0 | 0 | 0 | 0
CCOc1ccccc1C(=O)N[C@H](C(=O)OCc1cc(=O)oc2cc(C)ccc12)C(C)C | 0 | -55.3 | 0 | 6.51µM | 0 | 16.4µM
C=CCNCC(=O)N1N=C(c2ccc3ccccc3c2)CC1c1ccc(OC)cc1 (centres undefined) | 0 | 0 | 0 | 8.2µM | 0 | 13µM
COc1cc(CNCc2ccccn2)ccc1OCc1ccc(Cl)cc1Cl | 0 | -53.4 | 0 | ? | 0 | ?
O=C(NCC(c1ccccc1)c1ccccc1)c1nn(-c2ccccc2Cl)nc1CO | 0 | - | - | ? | - | 23µM
Clc1ccc(-c2ccc(CNCC3CCCO3)o2)cc1 (centres undefined) | - | -76.9 | 0 | 0 | 0 | ?
SMILES | TDP1 inh | IL-1B inflam inh | CtBP-E1A blk | TDP1 cell CPT | Six1-Eya2 inh | TDP1 cell noCPT
CN1CCN(C(=O)c2cc3nc(-c4ccccc4)cc(-c4ccccc4)n3n2)CC1 | 0 | ? | 0 | 0 | 0 | ?
O=C(CCCC(=O)NN=Cc1ccc(Cl)cc1Cl)NN=Cc1ccc(Cl)cc1Cl | - | 0 | 0 | 0 | 0 | ?
COc1ccc(CCNC(=O)C2CCCN(S(=O)(=O)c3ccc(F)cc3)C2)cc1 (centres undefined) | 0 | 0 | 0 | ? | 0 | 16.4µM
CSc1nc(Oc2ccc(Cl)cc2)c2sccc2n1 | 0 | 0 | 0 | 0 | 0 | 0
CCN(CC(=O)Nc1cc(Cl)ccc1C)C(=O)CSCc1c(C)noc1C | 0 | 0 | 0 | 0 | 0 | 0
NS(=O)(=O)c1ccc(CCNc2cc(=O)n(Cc3ccc(F)cc3)c(=O)[nH]2)cc1 | 0 | 0 | 0 | 0 | 0 | 0
Cc1ccsc1/C=N\NC(=O)c1n[nH]c2c1CCC2 | 0 | 0 | 0 | 3.3µM | 0 | 3.3µM
COCCNc1ncnc2c1ncn2[C@H]1CN(CCc2ccccc2)C[C@@H](CO)O1 | - | 0 | 0 | 0 | 0 | 0
COc1ccccc1C1CC(c2ccc(C)cc2)Nc2ncnn21 (centres undefined) | 0 | 0 | 0 | ? | 0 | 18µM
COc1ccc(-c2c(-c3ccc(OC)c(C)c3O)n[nH]c2C)cc1 | 0 | ? | 0 | ? | 0 | ?
COc1ccc(-c2nn(-c3ccccc3)cc2/C=N/NC(=O)c2ccc3c(c2)OCO3)cc1 | 0 | - | - | - | - | -
CC(C)(C)S(=O)N1Cc2cc(C(=O)NCc3ccc4c(c3)OCO4)nc(-c3cccc(-c4ccncc4)c3)c2[C@H]1CCO (some centres undefined) | - | ? | 0 | ? | 0 | ?
Cc1c(C(=O)c2ccc(Cl)c(Cl)c2)cnc2cc3c(cc12)OCO3 | 0 | 0 | 0 | ? | 0 | ?
CCn1c(CN2CCCCC2)nc2cc(NC(=O)COc3ccc(C(C)(C)C)cc3)ccc21 | 0 | - | - | 12µM | - | 8.2µM
Cc1ccc(NCc2ccc(Cl)nc2)c(NCc2ccc(Cl)nc2)c1 | 0 | 0 | 0 | ? | 0 | ?
